# Reference: the supplement of paper PMC12645437, “Orthogonal IMiD-Degron Pairs Induce Selective Protein Degradation in Cells” (ACS Chemical Biology, 2025)
# In all, about 8,300 sequences were measured (“log2 fold change of degron read counts, EGFP-low vs EGFP+ sorted cells (limma voom), compound-induced degradation”: median about -1.1, highest 2% from about 3.2 on). Many of the other results were omitted from the sample, so the highest values are more common in it than they were.
# T1: CRBN, Q96SW2
# T1 chain: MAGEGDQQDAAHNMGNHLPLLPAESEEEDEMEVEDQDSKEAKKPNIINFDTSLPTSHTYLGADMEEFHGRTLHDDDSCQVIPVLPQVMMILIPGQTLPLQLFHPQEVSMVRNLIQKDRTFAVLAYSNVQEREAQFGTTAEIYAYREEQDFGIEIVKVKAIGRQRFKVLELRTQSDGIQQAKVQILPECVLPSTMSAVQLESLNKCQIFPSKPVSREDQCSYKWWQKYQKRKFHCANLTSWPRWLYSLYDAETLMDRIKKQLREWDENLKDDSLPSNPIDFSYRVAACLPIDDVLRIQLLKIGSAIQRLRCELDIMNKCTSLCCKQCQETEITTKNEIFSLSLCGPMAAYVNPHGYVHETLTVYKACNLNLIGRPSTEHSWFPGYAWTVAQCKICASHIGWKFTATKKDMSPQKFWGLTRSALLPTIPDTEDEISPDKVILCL
# B1: 46F_47S_49N_50I_52G_53A_54T_55F_67L_, Q9UKT9 (peptide)
# chain: FSCNICGATFTQKGNLLRHIKL
# B2: 46F_47R_49S_50V_52G_53H_54P_55F_67L_, Q9UKT9 (peptide)
# chain: FRCSVCGHPFTQKGNLLRHIKL
# B3: 46L_47D_49N_50Q_52G_53F_54V_55C_67L_, Q9UKT9 (peptide)
# chain: LDCNQCGFVCTQKGNLLRHIKL
# B4: 46F_47D_49N_50V_52G_53A_54S_55F_67L_, Q9UKT9 (peptide)
# chain: FDCNVCGASFTQKGNLLRHIKL
# B5: 46F_47D_49E_50I_52G_53R_54T_55F_67L_, Q9UKT9 (peptide)
# chain: FDCEICGRTFTQKGNLLRHIKL
# B6: 46F_47R_49E_50I_52G_53R_54S_55F_67L_, Q9UKT9 (peptide)
# chain: FRCEICGRSFTQKGNLLRHIKL
# B7: 46F_47E_49N_50I_52G_53A_54I_55F_67L_, Q9UKT9 (peptide)
# chain: FECNICGAIFTQKGNLLRHIKL
# B8: 46F_47H_49P_50V_52G_53A_54S_55F_67L_, Q9UKT9 (peptide)
# chain: FHCPVCGASFTQKGNLLRHIKL
# B9: 46F_47C_49P_50V_52G_53A_54S_55F_67L_, Q9UKT9 (peptide)
# chain: FCCPVCGASFTQKGNLLRHIKL
# B10: 46F_47W_49D_50V_52G_53A_54S_55F_67L_, Q9UKT9 (peptide)
# chain: FWCDVCGASFTQKGNLLRHIKL
# B11: 46F_47W_49P_50V_52G_53A_54S_55F_67L_, Q9UKT9 (peptide)
# chain: FWCPVCGASFTQKGNLLRHIKL
# B12: 46F_47V_49D_50V_52G_53A_54S_55F_67L_, Q9UKT9 (peptide)
# chain: FVCDVCGASFTQKGNLLRHIKL
# B13: 46F_47L_49P_50V_52G_53A_54S_55F_67L_, Q9UKT9 (peptide)
# chain: FLCPVCGASFTQKGNLLRHIKL
# B14: 46F_47Y_49P_50V_52G_53A_54S_55F_67L_, Q9UKT9 (peptide)
# chain: FYCPVCGASFTQKGNLLRHIKL
# B15: 46F_47E_49D_50V_52G_53A_54S_55F_67L_, Q9UKT9 (peptide)
# chain: FECDVCGASFTQKGNLLRHIKL
# B16: 46F_47I_49P_50V_52G_53A_54S_55F_67L_, Q9UKT9 (peptide)
# chain: FICPVCGASFTQKGNLLRHIKL
# Target: T1, CRBN, Q96SW2
# Assay: log2 fold change of degron read counts, EGFP-low vs EGFP+ sorted cells (limma voom), compound-induced degradation; higher = more compound-induced degradation of the degron-EGFP fusion; degrons are variants of IKZF1/3 zinc finger 2; compound dose not given here
# Conditions: Jurkat, 18 h
# Method: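 Pooled library of 8380 IKZF3 ZF2 degron mutants (positions 146-167 varied within the IKZF3 130-189 degron; only the varied core is printed, flanks not printed) fused to EGFP with IRES-mCherry, lentivirally expressed in Jurkat cells. mCherry+ cells were treated with one IMiD compound for 18 h (dose not stated) and FACS-sorted into EGFP-low and EGFP+ populations. Degron sequences were counted by NGS, and log2FC (EGFP-low vs EGFP+) was estimated by limma voom over 3 biological replicates.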
# [1] = compound: compound 19 (5-tert-butyl-thalidomide)
# [2] = compound: compound 22 (5-morpholino-thalidomide)
# [3] = compound: compound 33 (diphenyl IMiD analogue)
# 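Note: pooled lentiviral library of zinc finger degron-EGFP fusions in mCherry-positive Jurkat cells, FACS-sorted after compound exposure, with degron abundance counted by next-generation sequencing.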
Sequence,log2 fold change of degron read counts [1],log2 fold change of degron read counts [2],log2 fold change of degron read counts [3],log2 fold change of degron read counts (compound: thalidomide)
B1,0.862,1.72,1.81,0.773
B2,-1.61,0.0411,-0.252,-0.256
B3,-1.84,-2.2,-2.2,-1.82
B4,-0.855,-1.38,-1.21,-0.475
B5,-2.33,-3.04,-1.56,-1.64
B6,-2.18,-2.81,-0.226,-0.504
B7,-2.22,-1.59,0.523,1.84
B8,2.48,2.53,2.04,0.495
B9,3.07,2.44,2.49,2.37
B10,2.69,3.48,1.06,-0.779
B11,3.31,3.48,2.42,1.35
B12,-1.45,1.32,0.282,0.656
B13,0.819,-0.0304,1.62,1.37
B14,3.09,3.3,2.34,1.12
B15,-0.176,-2.77,-0.519,-0.688
B16,-0.331,2.74,2.17,2.62
